Assay results published in PMC7826789 (International Journal of Molecular Sciences, 2021).

What follows are molecules tested on IRAK3. Details: Compound Concentration (nM):1000.
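Further: KINOMEscan scanMAX binding as percent activity remaining versus control; lower means stronger binding.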

Question: For `NS(=O)(=O)c1ccc(N/N=C2\C(=O)Nc3ccc(C(=O)NCc4ccncc4)cc32)cc1` [GW300657X], which “Percent Control” value is on record?
Answer: 91%

Question: For `C/C(Nc1ccc(S(N)(=O)=O)cc1)=C1/C(=O)Nc2ccccc21` [GW335962X], which “Percent Control” value is on record?
Answer: 88%

Question: How did the “Percent Control” value turn out when `C[C@@H](Oc1cc(-n2cnc3ccc(OC4CCN(C)CC4)cc32)sc1C(N)=O)c1ccccc1Cl` [GSK579289A] was run?
Answer: 83%

Question: `COc1ccc2[nH]c3c4[nH]c5ccc(OC)cc5c4c4c(c3c2c1)C(=O)NC4=O` [GW296115X] was tested. Which “Percent Control” value did it give?
Answer: 66%

Question: For `CN1CCN(C(=O)c2ccc(NC(=O)Nc3ccc(N(C)c4ccnc(Nc5ccc(CS(C)(=O)=O)cc5)n4)cc3)cc2)CC1.Cl` [GW830263A], which “Percent Control” value is on record?
Answer: 0.1%

Question: With `CCc1ccc(Oc2nccc(-c3c(-c4ccc(F)cc4)ncn3C3CCNCC3)n2)cc1` [SB-242719] as the molecule, how does the “Percent Control” value read?
Answer: 95%

Question: How did the “Percent Control” value turn out when `NS(=O)(=O)c1ccc(N/N=C2\C(=O)Nc3ccc(Cl)cc32)cc1` [GW280670X] was run?
Answer: 100%
